According to PubChem BioAssay (NCI):
Compounds without any hit were thinned out: in the full panel of roughly 83,000, 20% have a hit.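 A percent growth of 40 corresponds to 60% growth inhibition; 0 means no net growth; -100 means all cells died. Active threshold: below 10.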 Values without a mark were called inactive. The source made the active and inactive calls.

Experiments:
Assay in all cases: NCI-60 one-dose screen, 48 h (100 = growth as untreated, 0 = no growth, -100 = all killed)
Conditions in all cases: 10 µM unless noted
DU-145 prostate = test system: DU-145 prostate
K-562 leukemia = test system: K-562 leukemia
MALME-3M melanoma = test system: MALME-3M melanoma
MDA-MB-231 breast = test system: MDA-MB-231 breast
RXF 393 renal = test system: RXF 393 renal
SF-268 CNS = test system: SF-268 CNS
SF-295 CNS = test system: SF-295 CNS
SF-539 CNS = test system: SF-539 CNS
UACC-257 melanoma = test system: UACC-257 melanoma
M14 melanoma = test system: M14 melanoma
HCT-15 colon = test system: HCT-15 colon
HT29 colon = test system: HT29 colon
SNB-75 CNS = test system: SNB-75 CNS
SNB-19 CNS = test system: SNB-19 CNS
U251 CNS = test system: U251 CNS
PC-3 prostate = test system: PC-3 prostate
SK-MEL-5 melanoma = test system: SK-MEL-5 melanoma
UACC-62 melanoma = test system: UACC-62 melanoma
LOX IMVI melanoma = test system: LOX IMVI melanoma
SK-MEL-28 melanoma = test system: SK-MEL-28 melanoma

Structure (SMILES)	growth (DU-145 prostate)	growth (K-562 leukemia)	growth (MALME-3M melanoma)	growth (MDA-MB-231 breast)	growth (RXF 393 renal)	growth (SF-268 CNS)	growth (SF-295 CNS)	growth (SF-539 CNS)	growth (UACC-257 melanoma) [%]	growth (M14 melanoma)	growth (HCT-15 colon)	growth (HT29 colon) [%]	growth (SNB-75 CNS)	growth (SNB-19 CNS)	growth (U251 CNS)	growth (PC-3 prostate)	growth (SK-MEL-5 melanoma)	growth (UACC-62 melanoma)	growth (LOX IMVI melanoma)	growth (SK-MEL-28 melanoma)
COc1ccc2cc(-c3cc(OC)c(OC)c(OC)c3)c(=O)oc2c1	101%	27.7%	65.1%	60.8%	84.9%	89.7%	71.4%	80.2%	54.9	38.6%	50%	44.3	65%	80.3%	70.7%	69.2%	79.5%	42%	73.5%	78.5%
COc1cccc(C(=O)NCCCNc2cc(-c3cn(-c4ccccc4)nc3-c3cccc(OC)c3)ccn2)c1	65.8%	22.8%	51.7%	44%	66.8%	63.9%	44%	85.3%	30	34.4%	35.5%	27.7	63.5%	65%	39.7%	27.4%	9.17% (active)	26.2%	51.8%	65.7%
Cc1ccc(NS(=O)(=O)c2ccc3c(c2)C2OCCC2C(c2ccc(C(=O)C(C)C)cc2)N3)cc1C (stereo not given)	60.9%	33.6%	17.1%	76.5%	65.4%	57.8%	31.9%	66%	23.9	50%	32.3%	44.9	61.8%	68.2%	49.1%	28.8%	-32.4% (active)	47.2%	64.2%	51.3%
N#CC1=C(NC=O)Oc2c(ccc3ccccc23)C1c1ccccc1 (stereo not given)	41.3%	15.1%	66.8%	31.9%	25.5%	41.3%	29.3%	8.89% (active)	41.5	10.2%	30.3%	94	2.51% (active)	30.8%	21.6%	18.3%	-33.1% (active)	30.9%	34.1%	60.2%
C[C@H]1[C@H]2[C@H]3CC[C@@H]4[C@@]5(C)C/C(=C/c6cccnc6)C(=O)C(C)(C)[C@@H]5CC[C@@]4(C)[C@]3(C)CC[C@]23CO[C@]1(C)[C@@H](C(=O)/C=C\c1cccnc1)C3	-28.8% (active)	6.51% (active)	-33.5% (active)	-30.7% (active)	-91.8% (active)	7.1% (active)	6.07% (active)	-32.4% (active)	13.2	-20.1% (active)	-15.3% (active)	26.4	32.7%	2.48% (active)	-68% (active)	-3.56% (active)	-82.2% (active)	-25.6% (active)	-85.2% (active)	-17.8% (active)
O=S(=O)(NCCCNc1cc(-c2c(-c3cccc(O)c3)nc3sccn23)ccn1)c1cccc(Cl)c1	55.9%	25.4%	48.2%	73.6%	41.1%	44.3%	49.3%	77.4%	68.4	41.7%	28.4%	50.2	14.2%	67.3%	53.4%	24.6%	31.1%	40.3%	29.6%	60.7%
COC(=O)[C@]12CC[C@@H](C)[C@H](C)[C@@H]1C1=CC[C@@H]3[C@@]4(C)C(C=O)=C[C@@](C)(COS(C)(=O)=O)[C@@H]4C(=O)C[C@@]3(C)[C@]1(C)CC2	41.2%	21.3%	83.6%	37.2%	73.8%	40.2%	37.3%	65.7%	52.6	36.8%	21.4%	26.9	38.7%	41.7%	26%	12%	63.8%	38.6%	35.7%	74.2%
N#CCN1C(=O)C2C3=C(CCCC3)SC2N=C1CN1CCCC1 (stereo not given)	99.7%	70.1%	111%	94.9%	88.6%	118%	107%	92.5%	96.8	120%	74.4%	110	88.3%	106%	102%	48.5%	98.2%	83.6%	97.7%	120%
O=C(Nc1cccc2c(O)c(N=Nc3ccc(S(=O)(=O)Nc4nccs4)cc3)cc(N=Nc3ccc(S(=O)(=O)Nc4nccs4)cc3)c12)C(Cl)Cl	33.8%	143%	138%	92.3%	71.2%	66.2%	78.2%	86.6%	80.6	110%	60.2%	62.8	83%	73.6%	63.1%	15.7%	85.2%	89%	66.7%	82.9%
COc1ccc(-c2nc3ccc4[nH]ncc4c3c3c2CCCC3)cc1B(O)O	45.9%	59.8%	75%	69.3%	6.38% (active)	56.3%	56.3%	52.8%	88.5	46.5%	34.4%	67.2	18.9%	82.7%	78%	57.6%	73.8%	47.1%	40.4%	68.1%
Cn1c(=O)c2c(nc(Cl)n2CCl)n(C)c1=O	113%	21.3%	75.6%	105%	53%	104%	112%	103%	84.5	12.4%	13.6%	80.9	94%	100%	96%	98.5%	88.1%	94.7%	-0.952% (active)	55%
COc1cc(N=Nc2ccc(N)cc2)c(OC)cc1N=Nc1ccccc1.[Cl][Zn][Cl]	118%	104%	74.1%	84.6%	114%	96.5%	116%	87.9%	109	101%	91.2%	113	80.9%	105%	104%	90.7%	102%	92.2%	88%	109%
Cc1cccc(Cc2cnc(NC(=O)c3ccc4nnsc4c3)s2)c1	74%	39.4%	95.3%	111%	97.5%	89.9%	93.7%	91%	95.4	64.6%	68.6%	82.8	105%	96.1%	88.7%	66.1%	97.3%	35.3%	34.6%	103%
C=CC(=O)Nc1cccc(Oc2nccc(Nc3nnc(C4CC4)s3)n2)c1	94.5%	81.9%	111%	67.1%	86.1%	89.8%	104%	89.1%	105	113%	91.5%	96.8	71.4%	82.7%	94.1%	91.7%	89.5%	95.6%	89.6%	98.8%
COc1ccc(N=C(c2ccccc2)C2C(=O)c3ccccc3C2=O)cc1	99.8%	75.4%	103%	103%	72.1%	97.7%	67.2%	72.3%	93.8	92%	67%	79.5	76.3%	89.5%	81.8%	32.3%	71.4%	63%	75.4%	74.1%
